Reference: PubChem BioAssay (NCATS)
Records with an inconclusive call do not appear. Unmarked numbers belong to inactive results. Active and inactive are the calls of the source. Calls follow the shape of the dose curve; as a rule, active = well fitted inhibition curve with a large enough effect; inconclusive = small, poorly fitted or top-dose-only effect, or effect the other way; inactive = flat fitted curve, though single readings scatter.

biological target: Ubiquitin carboxyl-terminal hydrolase 2 (Homo sapiens) (UniProt O75604); test: qHTS Validation Assay for Inhibitors of Ubiquitin-specific Protease USP2a Using CHOP2 as the Reporter (AID 463106); conditions: USP2a cleavage of CHOP2 reporter, enzymatic; series mostly up to 38.3 µM; activity, negative = inhibition: at the top concentration;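 also: plate controls were DMSO for no effect and full inhibition by NEM for full effect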
Sequence (O75604 whole entry, looked up): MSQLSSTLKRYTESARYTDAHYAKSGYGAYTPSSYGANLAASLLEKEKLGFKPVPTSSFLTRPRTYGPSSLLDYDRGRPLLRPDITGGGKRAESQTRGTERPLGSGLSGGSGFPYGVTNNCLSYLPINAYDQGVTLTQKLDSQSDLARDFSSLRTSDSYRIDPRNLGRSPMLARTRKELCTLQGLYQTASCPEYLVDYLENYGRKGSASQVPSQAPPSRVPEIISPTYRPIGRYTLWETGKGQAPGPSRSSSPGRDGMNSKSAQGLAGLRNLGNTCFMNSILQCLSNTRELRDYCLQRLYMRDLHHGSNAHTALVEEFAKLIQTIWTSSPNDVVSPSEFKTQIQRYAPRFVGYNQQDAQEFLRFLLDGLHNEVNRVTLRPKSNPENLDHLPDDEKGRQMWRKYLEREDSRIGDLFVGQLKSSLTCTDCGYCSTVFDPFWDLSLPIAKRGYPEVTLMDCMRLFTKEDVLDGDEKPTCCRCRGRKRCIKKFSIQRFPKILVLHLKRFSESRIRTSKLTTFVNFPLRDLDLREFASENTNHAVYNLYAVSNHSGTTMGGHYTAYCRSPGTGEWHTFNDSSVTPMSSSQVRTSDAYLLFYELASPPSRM
From the text: NIH Molecular Libraries Screening Centers Network [MLSCN]
NIH Chemical Genomics Center [NCGC]
PI Name: Nicholson, Ben. Progenra Inc, Malvern, PA
Homeostasis of cellular proteins is maintained through a combination of synthesis and degradation. The pathway that accounts for the majority of protein degradation is the ubiquitin-proteasomal pathway. Ubiquitin (Ub) is highly conserved in all cells and the generation of a multi-Ub chain typically targets proteins for degradation by the proteasome. However, ubiquitination is highly reversible and dynamic. Deubiquitination, the reverse process, is catalyzed through the action of enzymes referred to as isopeptidases or deubiquitinating enzymes (DUBs). This group of enzymes is collectively responsible for maintaining adequate pools of free ubiquitin and regulating the ubiquitination status of cellular proteins. The class of DUBs referred to as the ubiquitin-specific proteases (USP) family functions endoproteolytically to cleave Ub chains from a wide range of protein substrates. USP2a deubiquitinates fatty acid synthase (FASN) which has recently been identified as an emerging oncology target. To identify inhibitors of USP2a a cell-free assay was employed.
The reporter enzyme chosen is an enterokinase called CHOP2, which is activated when the Ub is cleaved by USP2. The free and now activated reporter can subsequently act on its reporter substrate. […] The assay was developed by Progenra, Inc. and has been licensed for sale by LifeSensors, Inc. as Ub-CHOP2-Reporter-Kit (#PR1101).
NCGC Assay Protocol Summary:
The assay buffer, prepared fresh at the day of the assay, contains 20mM Tris-HCl pH 8.0, 2mM CaCl2, 2mM beta-Mercaptoethanol, 0.05% CHAPS. 3ul of 20nM (10nM final) USP2 core, which is stored on ice, is dispensed into a medium-binding black solid Kalypsys 1,536 well plate using the Kalypsys dispenser. The assay plate is then pinned with 23nL compound with the Kalypsys pintool in columns 5-48. The controls are pinned as follows: column 1 two-fold dilutions of 2M NEM in duplicate; column 2 2M NEM (final concentration 38.2mM); column 3&4 DMSO. The assay plate is incubated at RT for 30min. Subsequently, 1.5uL of 100nM (25nM final) Ub-CHOP2 and 1.5uL of 100nM (25nM final) Reporter Substrate (both stored on ice and protected from light) were dispensed into the plate using the Kalypsys dispenser. Plates were read after 60min RT incubation on a ViewLux (Perkin Elmer) plate reader using the following wavelengths Ex 485nm /Em 531nm.
Data were normalized to the to AC100 inhibition (NEM). Concentration-response curves were fitted to the normalized data and the concentration-response curves were then classified based on curve quality (r2), response magnitude and degree of measured activity. The time zero reading was used to flag fluorescence artifacts.
Keywords: ubiquitination, deubiquitination, proteases, profluorescent, MLSMR, MLPCN, NIH Roadmap, qHTS, NCGC

Compound	activity, negative = inhibition	outcome
N[C@@H]1CONC1=O	-0.0293%	
CN1CCN(CCCN2c3ccccc3Sc3ccc(C(F)(F)F)cc32)CC1	-1.65%	
CCCCNc1cc(C(=O)O)cc(S(N)(=O)=O)c1Oc1ccccc1	-1.03%	
O=c1n(CCCN2CCN(c3cccc(Cl)c3)CC2)nc2ccccn12	3.47%	
O=c1[nH]cnc2[nH]ncc12	-1.21%	
C1COC(NC(C2CC2)C2CC2)=N1	0.789%	
NCCCC(N)(C(=O)O)C(F)F (stereo not given)	0.608%	
Oc1ccc(C2CNCCc3c2cc(O)c(O)c3Cl)cc1 (stereo not given)	-0.0833%	
NC(N)=NC(=O)c1nc(Cl)c(N)nc1N	-0.427%	
CC(C)(C)NCC(O)c1ccc(O)c(CO)c1 (stereo not given)		inactive
CCCC(CCC)C(=O)O	-0.704%	
C[C@]12CCC(=O)C=C1CC[C@@H]1[C@@H]2[C@@H](O)C[C@@]2(C)[C@H]1CC[C@]2(O)C(=O)CO	-2.09%	
Nc1nc2ccc(OC(F)(F)F)cc2s1	3.77%	
O=NN(CCCl)C(=O)NCCCl	1.42%	
Cc1[nH]c(=O)c(C#N)cc1-c1ccc2nccn2c1	-1.19%	
NNCCc1ccccc1	0.475%	
N=c1nc(N2CCCCC2)cc(N)n1O	0.244%	
CCC(C)N(C)C(=O)c1cc2ccccc2c(-c2ccccc2Cl)n1 (stereo not given)	1.75%	
Cc1[nH]c(=O)c(C#N)cc1-c1ccncc1	-0.0627%	
CC(C)C[C@H](NC(=O)[C@@H](O)[C@H](N)Cc1ccccc1)C(=O)O	4.06%	

Compound	activity, negative = inhibition	outcome
Cn1cnc([N+](=O)[O-])c1Sc1ncnc2nc[nH]c12	-1.47%	
CCn1cc(C(=O)O)c(=O)c2cc(F)c(N3CCNC(C)C3)c(F)c21 (stereo not given)	3.7%	
Nc1ccc(S(=O)(=O)Nc2ccnn2-c2ccccc2)cc1	2.02%	
NS(=O)(=O)c1cc2c(cc1Cl)NC=NS2(=O)=O	-0.716%	
CCOC(=O)C1=C[C@]2(CC)CCCN3CCc4c(n1c1ccccc41)[C@@H]32	0.103%	
Cc1ccccc1C(OCCN(C)C)c1ccccc1 (stereo not given)	-0.166%	
c1ccc([C@H]2CN3CCSC3=N2)cc1	0.164%	
CC(C)NCC(O)COc1ccc(COCCOC(C)C)cc1 (stereo not given)	-1.3%	
OC(CCN1CCCCC1)(c1ccccc1)C1CC2C=CC1C2 (stereo not given)	-1.8%	
Nc1ncnc2nc(-c3ccc(N4CCOCC4)nc3)cc(-c3cccc(Br)c3)c12	-0.522%	
Cc1cccc(-c2[nH]c(C(C)(C)C)nc2-c2ccc3nccnc3c2)n1	1.32%	
CC(C[N+](C)(C)C)OC(N)=O (stereo not given)	1.45%	
O=C1CCC(N2C(=O)c3ccccc3C2=O)C(=O)N1 (stereo not given)	4.78%	
OC(CN1CCC(Cc2ccc(F)cc2)CC1)c1ccc(Cl)cc1 (stereo not given)	2.93%	
NCCc1ccc(O)c(O)c1	1.57%	
NC(=O)c1cnccn1	-0.354%	
Cc1oncc1C(=O)Nc1ccc(C(F)(F)F)cc1	-0.509%	
Cc1cn[nH]c1	-1.4%	
Cc1ccc(N(CC2=NCCN2)c2cccc(O)c2)cc1	-2.88%	
O=C(O)COCCN1CCN(C(c2ccccc2)c2ccc(Cl)cc2)CC1 (stereo not given)	0.787%	
